Screening data deposited in PubChem BioAssay by several laboratories.
This is a sample that favours compounds with a hit; in the whole collection about 2% have one here.
ADAM17 inh – inhibits human ADAM17; recombinant ADAM17, EDANS/DABCYL FRET peptide cleavage; inhibition, % at 6.95 µM; 0.83% of 370,000 active; AID 720648;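 active = inhibition above the mean of compounds lying between control limits plus 3 SD, set per campaign, cut at about 8.5% in these data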
FAS-TE inh – inhibitors of human fatty acid synthase thioesterase domain; P49327; recombinant FAS-TE, OMFH fluorogenic substrate, fluorescence endpoint; inhibition, % at 15 µM; 0.67% of 360,000 active; AID 602261;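 active = compounds whose normalised, plate-corrected inhibition of enzyme fluorescence in the single-dose primary screen is 50% or more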
Target sequence (P49327 whole entry, looked up, the tested form may be a part): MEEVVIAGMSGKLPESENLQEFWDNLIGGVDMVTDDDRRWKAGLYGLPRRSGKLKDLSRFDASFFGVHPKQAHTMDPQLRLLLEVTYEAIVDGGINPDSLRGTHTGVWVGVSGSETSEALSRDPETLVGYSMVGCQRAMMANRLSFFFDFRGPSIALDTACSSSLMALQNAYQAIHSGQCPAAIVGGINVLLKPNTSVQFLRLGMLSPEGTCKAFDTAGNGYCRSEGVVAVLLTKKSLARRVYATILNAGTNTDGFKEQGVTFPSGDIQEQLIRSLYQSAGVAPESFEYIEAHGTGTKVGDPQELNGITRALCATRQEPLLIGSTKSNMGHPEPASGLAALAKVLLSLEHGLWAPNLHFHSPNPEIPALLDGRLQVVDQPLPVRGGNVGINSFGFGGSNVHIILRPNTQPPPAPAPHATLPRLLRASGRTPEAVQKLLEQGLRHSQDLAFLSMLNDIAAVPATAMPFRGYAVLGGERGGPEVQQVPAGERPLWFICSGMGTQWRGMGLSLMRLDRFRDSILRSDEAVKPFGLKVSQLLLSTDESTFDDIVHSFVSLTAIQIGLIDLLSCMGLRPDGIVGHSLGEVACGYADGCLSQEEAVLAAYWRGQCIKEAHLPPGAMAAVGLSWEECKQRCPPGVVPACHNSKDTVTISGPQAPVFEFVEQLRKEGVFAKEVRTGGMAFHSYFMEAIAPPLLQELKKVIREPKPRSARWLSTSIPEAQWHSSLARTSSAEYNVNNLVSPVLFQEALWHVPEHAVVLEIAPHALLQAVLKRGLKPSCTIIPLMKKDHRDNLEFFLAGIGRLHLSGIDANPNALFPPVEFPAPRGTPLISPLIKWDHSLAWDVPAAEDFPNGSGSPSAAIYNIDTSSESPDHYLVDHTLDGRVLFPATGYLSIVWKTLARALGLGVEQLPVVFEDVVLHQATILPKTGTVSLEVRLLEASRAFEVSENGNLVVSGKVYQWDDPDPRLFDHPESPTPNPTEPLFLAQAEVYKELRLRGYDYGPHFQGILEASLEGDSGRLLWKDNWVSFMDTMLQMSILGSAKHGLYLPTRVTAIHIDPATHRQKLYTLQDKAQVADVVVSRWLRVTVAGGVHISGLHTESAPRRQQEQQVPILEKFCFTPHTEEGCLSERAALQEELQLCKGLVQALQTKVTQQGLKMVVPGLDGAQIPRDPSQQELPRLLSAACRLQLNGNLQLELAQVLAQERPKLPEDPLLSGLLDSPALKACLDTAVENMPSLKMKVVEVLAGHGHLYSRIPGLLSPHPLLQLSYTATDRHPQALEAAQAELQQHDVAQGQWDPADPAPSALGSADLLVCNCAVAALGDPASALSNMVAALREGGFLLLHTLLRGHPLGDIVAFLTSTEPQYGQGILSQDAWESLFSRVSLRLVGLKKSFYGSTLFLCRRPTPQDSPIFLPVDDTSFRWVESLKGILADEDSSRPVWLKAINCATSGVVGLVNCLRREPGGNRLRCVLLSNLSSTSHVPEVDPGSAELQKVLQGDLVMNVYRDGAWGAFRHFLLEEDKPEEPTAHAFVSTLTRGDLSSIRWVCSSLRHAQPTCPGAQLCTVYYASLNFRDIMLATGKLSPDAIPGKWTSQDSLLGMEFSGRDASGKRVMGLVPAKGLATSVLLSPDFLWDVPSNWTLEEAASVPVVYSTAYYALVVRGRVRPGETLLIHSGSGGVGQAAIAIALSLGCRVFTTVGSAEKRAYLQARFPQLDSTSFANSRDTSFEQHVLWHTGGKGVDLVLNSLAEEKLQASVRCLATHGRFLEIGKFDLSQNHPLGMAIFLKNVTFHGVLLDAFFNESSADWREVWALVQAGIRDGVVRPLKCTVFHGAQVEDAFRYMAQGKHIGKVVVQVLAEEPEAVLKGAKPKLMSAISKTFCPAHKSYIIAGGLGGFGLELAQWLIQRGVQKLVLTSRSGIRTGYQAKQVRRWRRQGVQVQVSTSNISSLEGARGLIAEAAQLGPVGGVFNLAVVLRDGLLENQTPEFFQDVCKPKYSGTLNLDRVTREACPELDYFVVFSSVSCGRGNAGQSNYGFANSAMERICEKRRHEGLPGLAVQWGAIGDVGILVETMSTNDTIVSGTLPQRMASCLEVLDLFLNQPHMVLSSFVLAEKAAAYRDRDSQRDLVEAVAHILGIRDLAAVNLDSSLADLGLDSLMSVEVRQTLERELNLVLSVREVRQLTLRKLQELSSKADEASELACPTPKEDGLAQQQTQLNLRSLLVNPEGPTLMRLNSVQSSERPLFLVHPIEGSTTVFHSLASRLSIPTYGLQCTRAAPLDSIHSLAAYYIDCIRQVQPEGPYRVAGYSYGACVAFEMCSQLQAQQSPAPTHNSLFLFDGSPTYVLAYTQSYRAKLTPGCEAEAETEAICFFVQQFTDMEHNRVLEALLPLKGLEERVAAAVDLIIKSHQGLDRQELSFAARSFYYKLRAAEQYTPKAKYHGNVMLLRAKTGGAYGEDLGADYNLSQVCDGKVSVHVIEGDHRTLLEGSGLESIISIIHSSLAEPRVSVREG
GC-B act – GC-B (human) receptor activation; AID 1920062; HEK293-GC-B cells, CNP EC30, cGMP TR-FRET; 0% at EC30 CNP, 100% saturating CNP; 0.11% of 370,000 active; activation, % at 10 µM; P20594;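 active = activation at 10 µM reaching about 35% in either raw or pattern-adjusted values, limit read from the data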
ADAM10 inh – inhibits human ADAM10; O14672; recombinant ADAM10, EDANS/DABCYL FRET peptide cleavage, 3 h; inhibition, % at 7 µM; 0.62% of 370,000 active; AID 720582;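 active = inhibition above a per-campaign cutoff equal to the mean of compounds falling between control-based bounds plus 3 SD, cut at about 20% in these data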
NPR1 activator – GC-A (human) enzyme activation. P16066. HEK293 GC-A cells, cGMP TR-FRET, EC30 ANP; 0% at EC30 ANP, 100% saturating ANP. activation, % at 10 µM. 0.14% of 370,000 active; in the data active = activation above about 40%
ADAM10 confirm – human ADAM10 inhibition, confirmation. shares compounds with ADAM10 inh. ADAM10 QFRET peptide cleavage, EDANS fluorescence. inhibition, % at 6.95 µM. 1% of 2,100 active;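 active = inhibition above about 20% chosen separately for each screening run, limit read from the data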
ADAM17 counter – counter-screen for ADAM10 exosite inhibitors: inhibitors of human ADAM17 | inhibition, % at 6.95 µM | 0.5% of 2,100 active | ADAM17 QFRET peptide cleavage, EDANS fluorescence | shares compounds with ADAM10 inh;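 active = mean triplicate inhibition above the solvent-only control wells' mean plus 3 SD, cut at about 12% in these data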
ADAM10 ctr – inhibits human ADAM10 in ADAM17 exosite counter-screen | recombinant ADAM10, EDANS/DABCYL FRET peptide cleavage, 3 h | 47% of 2,900 active | shares compounds with ADAM17 inh | inhibition, % at 6.95 µM;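 active = mean inhibition over the triplicate runs exceeds the activity threshold set in the earlier primary screen, cut at about 20% in these data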
ADAM17 confirm – confirmation of inhibitors of human ADAM17. shares compounds with ADAM17 inh. inhibition, % at 6.95 µM. AID 743257. recombinant ADAM17, EDANS/DABCYL QFRET peptide cleavage. 65% of 2,900 active;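 active = mean inhibition across replicates above the hit cutoff set in the primary screen, cut at about 8.5% in these data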
A number is an active result; 0 = inactive; - = no result given.

SMILES	ADAM17 inh	FAS-TE inh	GC-B act	ADAM10 inh	NPR1 activator	ADAM10 confirm	ADAM17 counter	ADAM10 ctr	ADAM17 confirm
Cc1ccccc1N=C1SC(CC(=O)Nc2ccc3ccccc3c2)C(=O)N1Cc1ccccn1 (centres undefined)	15	0	0	39	0	0	0	37	22
Cc1cc(Br)ccc1OCCCN1CCC(C(O)(c2ccccc2)c2ccccc2)CC1	0	-	0	0	0	-	-	-	-
COc1ccc(C=C(c2nc3ccccc3s2)c2nc3ccccc3s2)cc1O	8.6	0	0	20	0	0	0	25	14
CN(c1ccccc1)S(=O)(=O)c1ccc(NC(=O)c2ccc(F)cc2)cc1	0	0	0	20.9	0	0	0	-	-
O=C(c1ccc(Cl)c(Cl)c1)N1CCC(O)(CN2CCOCC2)CC1	0	0	-	0	-	-	-	-	-
O=C(Cn1cnc([N+](=O)[O-])c1)Nc1cc(Oc2ccc(Cl)cc2Cl)cc([N+](=O)[O-])c1	9.5	0	0	23	0	0	0	33	17
C[C@H]1CN([C@@H](C)CO)C(=O)c2cccc(NS(=O)(=O)c3ccc(F)cc3)c2O[C@H]1CN(C)Cc1ccc(Cl)c(Cl)c1	9.2	0	0	20	0	0	0	28	15
Cc1ccc(C(=O)Oc2cccc(NC(=O)c3ccccc3)c2)cc1C	13	0	0	25	0	0	0	24	14
O=C(Oc1ccc(OC(=O)c2ccco2)c(S(=O)(=O)c2ccc(Cl)cc2)c1)c1ccco1	8.8	0	0	26	0	0	0	0	9.7
CCOC(=O)[C@]12CCCC=C1N(Cc1ccc(OC)cc1)C(=O)[C@@H]2CC(=O)N1CCC(c2ccccc2)CC1	0	-	0	0	0	-	-	-	-
COc1ccc(C)cc1NC(=O)C(Sc1nnc(-c2ccncc2)n1-c1ccc(Cl)cc1)c1ccccc1 (centres undefined)	11	0	0	25	0	0	0	31	22
NC(CCc1ccccc1)c1csc(NC(=O)Nc2ccccc2Oc2ccccc2)n1 (centres undefined)	14	0	0	29	0	0	0	23	13
CC[C@@H](C)[C@H](NC(=O)OCc1ccccc1)c1nnc([C@@H](NC(=O)OCc2ccccc2)[C@@H](C)CC)o1	0	0	0	0	0	-	-	-	-
Cc1cc(Cl)ccc1C(O)c1ncc(-c2cccc(F)c2)[nH]1 (centres undefined)	0	0	0	0	0	-	-	-	-
O=C(NCCCc1ccccc1)[C@H](Cc1c[nH]c2ccccc12)NC1(C(=O)NCCc2c[nH]c3ccccc23)CCC1	16	-	0	31	0	0	0	30	14
COCOCCn1cc(CN2CCS(=O)(=O)N(Cc3ccc(-c4ccc(Cl)c(Cl)c4)cc3)C(C(C)C)C2=O)nn1 (centres undefined)	9.1	0	0	27	0	0	0	28	20
Cn1c(=O)oc2cc(S(=O)(=O)N3CCN(c4cccc(C(F)(F)F)c4)CC3)ccc21	0	-	0	0	0	-	-	-	-
O=C(Nc1ccccc1)OCc1cc(-c2ccccc2Cl)on1	9.0	0	0	27	0	0	0	36	17
O=C(CSc1ccc(-c2ccco2)nn1)NCc1ccc(F)cc1	0	0	0	0	0	-	-	-	-
OC(c1ccccc1)c1ncc(-c2ccc(C(F)(F)F)cc2)[nH]1 (centres undefined)	0	0	0	0	0	-	-	-	-
CN1[C@H](Cc2ccccc2)COc2cc(N3CCCC3)ccc2S1(=O)=O	0	-	0	0	0	-	-	-	-
Cc1ccc(-c2[nH]c3ccccc3c2SCCNC(=O)c2ccc(S(=O)(=O)N3CCOCC3)cc2)cc1	11	0	0	24	0	0	0	27	16
CCn1c(SCC(=O)Nc2nc(-c3ccc(C)cc3)cs2)nnc1-c1ccccc1	0	0	0	0	0	-	-	-	-
CCc1ccc(-c2cn(C3CCCCC3)c(=S)[nH]2)cc1	9.6	0	0	29	0	0	0	0	0
CCn1cc(C(=O)NCCCOC)c(=O)c2cc(S(=O)(=O)N(C)C)ccc21	0	0	0	0	0	-	-	-	-
SMILES	ADAM17 inh	FAS-TE inh	GC-B act	ADAM10 inh	NPR1 activator	ADAM10 confirm	ADAM17 counter	ADAM10 ctr	ADAM17 confirm
COc1ccc(C(=O)OCC(=O)N2CCc3ccccc3C2)cc1OC	0	0	0	0	0	-	-	-	-
Cc1ccc(O)c(N=Nc2ccc(S(=O)(=O)N3CCOCC3)cc2)c1	0	0	0	0	0	-	-	-	-
O=C1N(c2ccccc2)CC2CC(c3ccccc3)N3CCCC123 (centres undefined)	0	-	0	0	0	-	-	-	-
CCOC(=O)C(C)C1(O)c2ccccc2-c2ncccc21 (centres undefined)	0	0	0	0	0	-	-	-	-
CC(C)c1ccc(NS(=O)(=O)c2ccc(Cl)nc2)cc1	0	0	0	0	0	-	-	-	-
NC(=O)CC(NC(=O)c1ccc(Br)cc1)c1ccc(N2CCCCCCC2)c([N+](=O)[O-])c1 (centres undefined)	10	0	0	23	0	0	0	22	12
O=C(Nc1ccc(C(O)(C(F)(F)F)C(F)(F)F)cc1)c1ccc(Cl)c([N+](=O)[O-])c1	16	0	0	34	0	0	0	49	22
Cc1ccc(Nc2c(-c3ccc(N4CCOCC4)cc3)nc3cnccn23)cc1	0	0	0	0	0	-	-	-	-
Cc1ccc(S(=O)(=O)N2CCCCC2)cc1NC(=O)COC(=O)Cc1cccc2ccccc12	0	0	0	20	0	0	0	-	-
Cc1cccc(Nc2c(-c3ccc(O)cc3)nc3ncccn23)c1	0	0	0	0	0	-	-	-	-
CC(C)c1ccc(S(=O)(=O)Nc2ccc(SC(F)F)cc2)cc1	19.4	0	0	41.0	0	0	0	25.5	15.3
